RGS4 inhibitor: Inhibitors of Regulator of G Protein Signaling (RGS) 4: qHTS. Transcreener GDP fluorescence polarization, RGS4-accelerated GTP hydrolysis. Potency, µM (series often up to 114 µM), hits mostly inhibitors. 390,000 tested, 0.039% active. AID 504845, 2011; further: nearly all actives have a fitted effect of over 75% in size
Target sequence (P49798 whole entry, looked up): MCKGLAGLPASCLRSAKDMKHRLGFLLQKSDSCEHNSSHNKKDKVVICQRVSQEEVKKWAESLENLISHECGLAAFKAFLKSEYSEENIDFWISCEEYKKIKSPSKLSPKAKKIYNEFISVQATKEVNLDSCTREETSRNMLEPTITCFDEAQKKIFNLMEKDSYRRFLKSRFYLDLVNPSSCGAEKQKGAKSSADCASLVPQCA
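MLSMR compounds (23 nl, pin-transferred) preincubated 10 min at room temperature with a 500nM (2x) first reagent, then RGS4 at 900nM (2x) plus Transcreener GDP mix added; fluorescence polarization (620/688 nm) read before and after 90 min at 30 °C.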
TDP1 block: qHTS Assay for Inhibitors of Tyrosyl-DNA Phosphodiesterase (TDP1). Tyrosyl-DNA phosphodiesterase 1 (Homo sapiens), Q9NUW8. recombinant TDP1, AlphaScreen DNA substrate cleavage. Potency, µM (highest dose often 130 µM), usual class: inhibitors. 350,000 tested, 0.28% active; further: nearly all actives have a fitted effect of over 40% in size
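Recombinant human Tdp1 (E. coli-expressed, 1 nM final) preincubated with compounds 15 min at room temperature, then 5'-biotin/3'-phosphotyrosine-FITC DNA substrate (15 nM final) added for 5 min. AlphaScreen beads (10 ug/ml final) added 10 min; cleavage lowers signal.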
BLM helicase inh: qHTS Assay for Inhibitors of Bloom's syndrome helicase (BLM); recombinant BLM DNA unwinding, fluorescence dequenching; Potency, µM (highest dose often 56.1 µM), actives largely listed as inhibitors; 350,000 tested, 0.2% active; AID 2528, 2010; further: nearly all actives have a fitted effect of over 35% in size
APE1 inh-1: qHTS Assay for Inhibitors of the Human Apurinic/apyrimidinic Endonuclease 1 (APE1). Potency, µM (series often up to 65.8 µM), actives largely listed as inhibitors. recombinant APE1, TAMRA/BHQ-2 abasic DNA cleavage fluorescence. 350,000 tested, 0.35% active. DNA repair nuclease/redox regulator APEX1 (Homo sapiens), P27695. AID 2517, 2012; further: nearly all actives have a fitted effect of over 55% in size
Target sequence (P27695 whole entry, looked up): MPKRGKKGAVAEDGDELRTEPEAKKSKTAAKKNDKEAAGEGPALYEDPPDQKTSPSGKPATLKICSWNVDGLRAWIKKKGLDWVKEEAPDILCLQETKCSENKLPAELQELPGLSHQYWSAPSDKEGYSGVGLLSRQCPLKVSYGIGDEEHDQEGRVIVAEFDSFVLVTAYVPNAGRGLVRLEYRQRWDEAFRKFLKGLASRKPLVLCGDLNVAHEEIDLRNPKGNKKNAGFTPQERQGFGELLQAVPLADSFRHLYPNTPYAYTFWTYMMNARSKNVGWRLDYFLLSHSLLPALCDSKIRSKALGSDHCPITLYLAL
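Incision of a quenched TAMRA/BHQ-2 THF abasic-site duplex (50 nM) by 0.75 nM APE1, after 15 min compound preincubation, measured as fluorescence increase over three 60 s reads. Values normalized to buffer, DMSO and NSC13755 control wells.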
RECQ1 helicase: qHTS Assay for Inhibitors of RecQ-Like Dna Helicase 1 (RECQ1). ATP-dependent DNA helicase Q1 (Homo sapiens), P46063. 240,000 tested, 0.54% active. Potency, µM (highest dose often 57.3 µM), usual class: inhibitors. RECQ1 DNA unwinding, red fluorescence kinetic read; further: nearly all actives have a fitted effect of over 30% in size
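RECQ1T1 50 nM; forked duplex (20 bp + 30-nt ss tails) 200 nM, ATP 2 mM final; pH 8.0, 2 mM MgCl2, 2.5 ug/ml poly(dI-dC); 15 min compound preincubation; discontinuous kinetic read over 2 h at RT.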
KAT2A inh: qHTS Assay for Inhibitors of GCN5L2; 390,000 tested, 0.21% active; Potency, µM (highest dose often 58.9 µM), actives largely listed as inhibitors; Histone acetyltransferase KAT2A (Homo sapiens), Q92830; GCN5L2 HAT assay, ThioGlo1 CoA-SH fluorescence
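Free CoA generated was detected with ThioGlo1 (50uM) fluorescence at Ex340nm/Em540nm, read immediately and after 20 min at room temperature. Enzyme, 20 nM in HEPES pH 7.5 buffer, saw compounds 15 min before adding 75uM H3(1-25) peptide and 70uM acetyl-CoA.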
DNA dye displace: Counterscreen for APE1 Inhibitors: Fluorescent Dye Displacement Assay; 480 tested, 7% active; DNA fluorescent dye displacement counterscreen, fluorescence; AID 2564, 2010; shares compounds with APE1 inh-1; Potency, µM (highest dose often 28.5 µM), hits mostly inhibitors;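 further: loss of thiazole orange fluorescence as the dye is displaced from duplex DNA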
EndoIV counter: Counterscreen for APE1 Inhibitors: qHTS Assay for Inhibitors of Endonuclease IV; shares compounds with APE1 inh-1; E. coli Endo IV, fluorogenic AP-site DNA cleavage; Potency, µM (series often up to 27.1 µM), hits mostly inhibitors; 560 tested, 4% active
APE1 inh-2: Confirmation qHTS Assay for Inhibitors of the Human Apurinic/apyrimidinic Endonuclease 1 (APE1); Potency, µM (highest dose often 57.1 µM), hits mostly inhibitors; purified APE1, fluorogenic abasic-site DNA cleavage; 750 tested, 44% active; shares compounds with APE1 inh-1; further: nearly all actives have a fitted effect of over 30% in size
APE1 FP: qHTS FP-Based Assay for Inhibitors of the Human Apurinic/apyrimidinic Endonuclease 1 (APE1) | APE1 binding to TAMRA-labelled double-stranded DNA, fluorescence polarization displacement | AID 2573, 2010 | Potency, µM (top dose mostly 28.5 µM), hits mostly inhibitors | shares compounds with APE1 inh-1 | 480 tested, 7% active
Numbers stand for hits; . = inactive; ? = inconclusive; / = no result given; ! = not active in a repeat. In the library only some 0.87% were active in any assay of this set; here they are far more common. The call rests on the fitted dose curve; in most records, active means well fitted curve in the direction sought with a large enough effect; inconclusive means small, poorly fitted or top-dose-only effect, or another doubt; inactive means no such curve, though single readings can be large; an effect the other way counts as inactive or inconclusive.

SMILES	RGS4 inhibitor	TDP1 block	BLM helicase inh	APE1 inh-1	RECQ1 helicase	KAT2A inh	DNA dye displace	EndoIV counter	APE1 inh-2	APE1 FP
O=C1c2ccccc2C(=O)c2c([N+](=O)[O-])ccc(O)c21	.	/	.	28µM	.	.	?	.	14µM	.
O=C(CCO)c1ccc(O)cc1	.	?	25µM	1.6µM	25µM	.	.	?	1.3µM	.
CCOC(=O)c1c(-c2ccc(C)o2)csc1NC(=O)CN1CCCCC1	?	.	.	.	.	.	/	/	/	/
NCCNCCNCCN	.	.	.	.	.	.	/	/	/	/
COc1ccc(CCNC(=O)c2ccc3nc(-c4ccco4)c(-c4ccco4)nc3c2)cc1OC	?	10µM	14µM	8.9µM!	16µM	?	/	/	16µM	/
CC(=O)c1ccc(CCCCc2ccc(C(C)=O)cc2)cc1	.	/	/	/	/	/	/	/	/	/
Nc1ncc(N=Nc2cc(C(=O)O)ccc2Cl)s1	.	/	.	8.9µM	?	.	.	.	?	?
CCN(CC)c1ccc(C(=C2C=CC(=[N+](CC)Cc3cccc(S(=O)(=O)[O-])c3)C=C2)c2ccc(N(CC)Cc3cccc(S(=O)(=O)O)c3)cc2)cc1	/	.	25µM	?	4µM	10µM	?	28µM	22µM	25µM
Cc1cccc(N2CCN(C(=O)c3cccn3-c3nnc(N4CCCCC4)s3)CC2)c1C	.	.	.	/	/	.	/	/	/	/
Nc1ccccc1N=Nc1ccccc1N	.	/	.	.	/	.	/	/	/	/
CC(=O)Oc1cc2cccc(OC(C)=O)c(=O)c2c(OC(C)=O)c1OC(C)=O	?	/	?	0.45µM	3.2µM	.	.	.	6.3µM	.
O=C1c2ccccc2C(=O)c2c1ccc(O)c2O	.	.	.	?	?	?	?	.	?	.
CCn1cnc2c(Nc3ccc(Cc4cccnc4)cc3)nc(C#N)nc21	/	.	/	/	/	/	/	/	/	/
CC1O[C@@H](OC2C(COC3OC(CO)C(O)[C@H](O)C3O)OC(OC3CC[C@]4(C)C(CC[C@@]5(C)[C@@H]4CC=C4[C@@H]6CC(C)(C)CC[C@]6(CO)C(O)C[C@]45C)C3(C)C)C(O)C2O)C(O)C(O)C1O (stereo partly drawn)	.	.	/	.	/	.	/	/	/	/
COc1cccc(/C=C2\SC(=O)NC2=O)c1OCc1ccc(C(=O)O)cc1	.	?	.	?	.	.	/	/	.	/
Cc1cc2nc(-c3ccc[nH]c3=O)n(Cc3ccc(F)cc3)c2cc1C	.	/	.	.	/	.	/	/	/	/
S=C(S)OC1CC2CC1C1CCCC21 (stereo not drawn)	.	.	/	.	.	.	/	.	.	/

Screening results from PubChem.
